# Reference: PubChem BioAssay (EPA / NIEHS)
# Records with an inconclusive call do not appear. Calls of active or inactive are those of the source. How the source made its calls: active means hit-call score of the fitted dose curve at least 0.9, where 1 is the maximum; inconclusive means response in the unintended direction; inactive means score below 0.9.
# Tested on: zebrafish Estrogen Receptor (ER2b), gene 317733
# Assay: ATG_zfER2b_XSP2: Attagene TRANS-FACTORIAL Multi-Species (XSP2) HepG2 Assay for zebrafish Estrogen Receptor (ER2b) (AID 2283823);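 further: fitted upward as reporter gain over DMSO so potency reflects activation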
# Procedure: ATG_XSP2_multi-species_TRANS is a cell-based, multiplexed assay created by modifying the existing Attagene TRANS-FACTORIAL system to include a panel of nuclear receptors from some or all the following species: human (Homo sapiens), mouse (Mus musculus), frog (Xenopus laevis), zebrafish (Danio rerio), chicken (Gallus gallus), and turtle (Chrysemys picta). The ECOTOX-FACTORIAL format uses HepG2, a human liver cell line, with measurements taken at 24 hours after chemical dosing in a 24-well plate. Xsp2 included 3 nM 6-alpha-fluorotestosterone and 1.5 nM norgestrel to stimulate the androgen receptor.ATG_zfER2b_XSP2 is one of 29 assay components measured or calculated from the ATG_XSP2_multi-species_TRANS assay. It is designed to make measurements of mRNA induction, a form of inducible reporter, as detected with fluorescence intensity signals by Reverse transcription polymerase chain reaction (RT-PCR) and Capillary electrophoresis technology.The assay endpoint ATG_zfER2b_XSP2 was analyzed in the positive analysis fitting direction relative to DMSO as the negative control and baseline of activity. Using a type of inducible reporter, measures of mRNA for gain-of-signal activity can be used to understand the reporter gene at the transcription factor-level as they relate to the gene ER. Furthermore, this assay endpoint can be referred to as a primary readout, because this assay has produced multiple assay endpoints where this one serves a reporter gene function. To generalize the intended target to other relatable targets, this assay endpoint is annotated to the nuclear receptor intended target family, where the subfamily is steroidal.
# Human liver HepG2 cells are transiently transfected with multiple reporter transcription units (MRTUs) in 6-well plates using FuGene 6 reagent (Roche; 3 ml FuGene/1 mg DNA). The MRTU constructs are regulated by a cis-regulating element (promoter). […] A major difference between the CIS and TRANS system is that in CIS activities of endogenous TFs are measured, whereas the TRANS assay evaluates changes in activities of exogenous, chimeric NR-Gal4 proteins. […] At the end of 24 hour incubation, total RNA was isolated using TriZol reagent (Invitrogen). The isolated RNA is then reverse-transcribed using oligo(dT) primer and Mo-MLV reverse transcriptase (Invitrogen) with DNAse I (Ambion) treatment for 30 min. The one-tenth of the produced cDNA was amplified by PCR using Taq DNA polymerase (Invitrogen) and two reporter sequence-specific primers. The PCR products were fluorescently labeled by primer extension with 6-arboxyfluorescein (6-FAM) 5'-labeled reporter sequence-specific primer (2 min at 95 C, 20 s at 68 C and 10 min at 72 C) and these products were digested with 5U of HpaI (New England Biolabs) for 2h at 37 C. The fragments were purified using Qiaquick PCR columns (Qiagen), analyzed on an ABI 3130xL genetic analyzer (Applied Biosystems) with peak positions identified by using a set of X-rhodamine (ROX)-labeled MapMarker1000 molecular weight standards (BioVentures). The raw capillary electrophoresis data was processed using Attagraph software (Attagene).
SMILES,AC50,outcome
CCOP(=S)(OCC)SCn1c(=O)oc2cc(Cl)ccc21,31.8 µM (active),
CCCCC(CC)COC(=O)c1ccccc1C(=O)OCC(CC)CCCC (stereo unspecified),8.7 µM (active),
CCCN(CCC)c1c([N+](=O)[O-])cc(S(N)(=O)=O)cc1[N+](=O)[O-],40.4 µM (active),
OC(c1ccc(Cl)cc1)(c1cncnc1)c1ccccc1Cl (stereo unspecified),7.41 µM (active),
COC(=O)N(OC)c1ccccc1COc1ccn(-c2ccc(Cl)cc2)n1,,inactive
C=CC1(C)OC(=O)N(c2cc(Cl)cc(Cl)c2)C1=O (stereo unspecified),142 µM (active),
CO/C=C(/C(=O)OC)c1ccccc1Oc1cc(Oc2ccccc2C#N)ncn1,,inactive
C#CCOS(=O)OC1CCCCC1Oc1ccc(C(C)(C)C)cc1 (stereo unspecified),100 µM (active),
COP(=S)(OC)Oc1nc(Cl)c(Cl)cc1Cl,87.2 µM (active),
CCCC1COC(Cn2cncn2)(c2ccc(Cl)cc2Cl)O1 (stereo unspecified),39.5 µM (active),
CC(C)(C)c1ccc(CSc2cnn(C(C)(C)C)c(=O)c2Cl)cc1,,inactive
CC(C)Oc1cc(-n2nc(C(C)(C)C)oc2=O)c(Cl)cc1Cl,59.1 µM (active),
CCCCOC(=O)c1ccccc1C(=O)OCCCC,79.3 µM (active),
CCCCNC(=O)OCC#CI,26.2 µM (active),
COc1ccc(C(c2ccc(OC)cc2)C(Cl)(Cl)Cl)cc1,8.65 µM (active),
CON(C)C(=O)Nc1ccc(Cl)c(Cl)c1,,inactive
